These results are taken from PubChem BioAssay AID1211 (NMMLSC, 2008).

The target in the assay is Estrogen receptor (Homo sapiens) (UniProt P03372). The experiment in a line: displacement of fluorescent estrogen from ERalpha – cell-based, Cos7 ERalpha-GFP, flow cytometry, primary screen (AID 1211).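 Note: 0% = DMSO vehicle wells and 100% = no E2-Alexa633 signal left.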 The conditions noted are these: fluorescent ligand competition, binding inhibition, at 0.1 µM, stronger effect = higher value. A general note: Flow cytometry measures light scatter and fluorescence of single cells or particles in a stream.
Estrogen receptor (Homo sapiens), sequence (P03372 whole entry, looked up): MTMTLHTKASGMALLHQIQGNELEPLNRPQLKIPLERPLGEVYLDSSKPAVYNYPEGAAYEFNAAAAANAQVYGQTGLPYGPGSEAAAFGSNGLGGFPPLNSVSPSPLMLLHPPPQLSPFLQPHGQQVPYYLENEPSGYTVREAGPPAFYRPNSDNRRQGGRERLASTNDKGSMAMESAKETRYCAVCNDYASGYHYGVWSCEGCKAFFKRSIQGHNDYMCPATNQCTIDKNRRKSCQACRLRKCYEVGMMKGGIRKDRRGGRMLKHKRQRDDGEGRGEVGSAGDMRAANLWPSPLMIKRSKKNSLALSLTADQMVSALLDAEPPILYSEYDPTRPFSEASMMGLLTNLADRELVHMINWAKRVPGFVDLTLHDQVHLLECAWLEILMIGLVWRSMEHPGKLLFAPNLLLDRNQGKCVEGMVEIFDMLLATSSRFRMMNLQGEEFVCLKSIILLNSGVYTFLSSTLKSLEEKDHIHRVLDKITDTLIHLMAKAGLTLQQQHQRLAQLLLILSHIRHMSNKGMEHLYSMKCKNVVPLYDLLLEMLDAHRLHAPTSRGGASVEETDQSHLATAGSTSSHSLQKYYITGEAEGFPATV
Compound `C[C@H]1CCC[C@@H](O)CCC/C=C/c2cc(O)cc(O)c2C(=O)O1` showed an inhibition of ligand binding of 74%.

`Cc1ccc(S(=O)(=O)Cc2ccc(C(=O)N3CCC4(CC3)OCCO4)o2)cc1`: the inhibition of ligand binding worked out at 24%.

On to `COc1ccc(Cn2c(N)c(C(=O)NCc3ccco3)c3nc4ccccc4nc32)cc1`, for which the inhibition of ligand binding was 45%.

Consider `CC(=O)c1ccc2c(c1)C1C(Cl)C(Sc3ccccc3[N+](=O)[O-])CC1C(c1ccccc1[N+](=O)[O-])N2` (configuration not stated), for which the inhibition of ligand binding amounted to 38%.

With `CCOc1ccccc1N1C(=O)NC(=O)C(CCc2ccncc2)(CCc2ccncc2)C1=O`, the inhibition of ligand binding turned out to be 24%.

Consider `NC(=O)c1ccc(N=Nc2c(O)[nH]c(=O)[nH]c2=O)cc1`, for which the inhibition of ligand binding was found to be 14%.

Take `O=C(O)c1cccc2c1NC(C(=O)O)C1CC(Sc3ccccc3[N+](=O)[O-])C(Cl)C21` (configuration not stated): the inhibition of ligand binding was found to be 1%.
